Most compounds without a hit are left out; they make up all but 2.7% or so of the library.
HIV Env fusion = blocks HIV Env-driven cell-cell fusion; HeLa-JRFL Env/CEM21 cell fusion, luciferase; inhibition, % at 12.3 µM; actives 1.1% (n = 360,000); AID 651610;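 active = mean replicate inhibition score of at least 50 and every replicate individually at or above 50; inconclusive = only one of the two criteria met; inactive = mean below 50 and not all replicates reaching 50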;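 also: 0% = plate neutral controls and 100% = maraviroc near 300 nM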
PAX8 inh HTS = inhibitors of PAX8 transcriptional activity in RMG-I cells. inhibition, % at 12.6 µM. actives 1.2% (n = 360,000). AID 652154. RMG-I TPO-luciferase reporter, SteadyGlo, 24 h;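 active = mean replicate inhibition at least 60% with every replicate also reaching 60%; inconclusive = only one of the two criteria is met; inactive = mean below 60% and not all replicates reaching 60%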;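 also: luciferase light reporting Pax8 driven TPO promoter activity; plate controls were median of neutral control wells for no effect and mitoxantrone controls for full effect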
PGC1a acetyl inh = PGC1a acetylation modulation, inhibitor mode; U2OS PGC1a acetylation, AlphaScreen anti-acetyl-lysine; with virally co-expressed GCN5 acetyltransferase; inhibition, % at 15.6 µM; actives 0.17% (n = 350,000);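 active = every replicate shows inhibition of at least 40%; inconclusive = mean inhibition at least 40% but some replicate below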;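 also: 0% = neutral control wells and 100% = positive control wells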
EWS-Fli block = blocks EWS/Fli oncoprotein-driven transcription; A673 NR0B1-luciferase reporter, viability-normalised; actives 0.67% (n = 350,000); inhibition, % at 12.6 µM; AID 651661;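 active = mean inhibition of at least 50% after viability correction, with every replicate also passing that limit; inconclusive = mean reaches 50% but only one of two replicates passes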;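 also: firefly luciferase signal divided by Alamar Blue viability fluorescence both relative to DMSO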
INS-1E GSIS act = GLuc luminescence reporter in INS-1E cells, primary screen for activators of glucose-dependent secretion of insulin | INS-1E GLuc reporter insulin secretion, 2-3 h | AID 743287 | activation, % at 16.6 µM | actives 0.61% (n = 370,000);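 active = lowest replicate activation of at least 40%, so every replicate reaches that level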;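 also: 0% = median of neutral control wells and 100% = median of IBMX positive control wells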
CFTR F508del cor = correctors of CFTR F508del function in bronchial epithelial cells | CFBE cells, YFP halide quenching; stimulated with forskolin plus potentiator P3; % fluorescence drop versus neutral controls | activity (quench increase), % at 7.58 µM | actives 0.36% (n = 350,000);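 active = mean added fluorescence quench of at least 8% versus neutral control, with both replicates also reaching 8%; inconclusive = only one of the mean or replicate conditions met; inactive = mean below 8% and not both replicates reaching 8%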;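 also: cells transiently co-express mutant CFTR-F508del with the halide-sensitive YFP; corrector assay measuring rescue of mutant channel to the surface after 24 h compound exposure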
* hit, by the source's call; u = inconclusive; x = not tested or not shown; ! = a repeat was not active; [ ] = remark or other dose.

SMILES	HIV Env fusion	PAX8 inh HTS	PGC1a acetyl inh	EWS-Fli block	INS-1E GSIS act	CFTR F508del cor
COc1ccc([C@H]2CC(=O)C=C(c3ccc(OC)cc3OC)C2)cc1	12	-5	x	45	1	11*
CN(C)C(=O)c1ccc(-c2ccc3c(c2)[C@@H]2[C@@H](CCN2C(=O)c2ccc4c(c2)OCO4)[C@H](CO)N3)cc1	x	-15	8	-1	-1	-1
COc1cc(C2c3[nH]c4ccccc4c3CC3COC(=O)N32)cc(OC)c1O (stereo unspecified)	-108	x	-4	64*	-10	1
C[C@@H]1CCCCO[C@@H](CN(C)Cc2ccccc2)[C@H](C)CN([C@H](C)CO)C(=O)c2cc(NC(=O)Cc3ccccc3)ccc2O1	-16[16.7 µM]	3	-3	6	-23	1
Brc1ccccc1-c1nnc2sc(Cc3ccccc3)nn12	57*	x	8	x	x	x
C[C@@H]1CCCCO[C@@H](CN(C)S(=O)(=O)c2cccs2)[C@H](C)CN([C@H](C)CO)C(=O)c2cc(NC(=O)Nc3ccc(C(F)(F)F)cc3)ccc2O1	12[16.7 µM]	80*	13	7	-4	5
Cc1ccc(S(=O)(=O)N2[C@H](CC(=O)OCc3ccccc3)OC[C@@H]2C(C)C)cc1	-9	2	x	-1	-1	-5
COc1ccc(Cn2c(SCc3ccc(C)cc3)nc3cc(OC)c(OC)cc3c2=N)cc1Cl	122*	109*	x	x	x	x
Cc1ccc2c(CN3CCN(Cc4ccc5c(c4)OCO5)CC3)cc(=O)oc2c1C	x	x	10	-1	13	3
COc1ccc([Si](C)(C)[C@@H]2[C@@H](CCn3cc(CCO)nn3)O[C@]3(C(=O)N(Cc4cccc(N5CCOC5=O)c4)c4ccccc43)[C@H]2C)cc1	-23[16.7 µM]	100*	1	5	x	1
CN(C)CC(=O)N1CC2(C1)[C@H](c1ccccc1)[C@H](CO)N2S(=O)(=O)c1ccccc1	x	x	x	-10	9	1
COc1cc(OC)c(OC)cc1/C=C/c1cc(C(=O)O)c2ccccc2n1	-7	-12	x	7	18	-2
O=C(CCC1CCCN(C(=O)c2cc(C3CC3)[nH]n2)C1)N1CCN(c2ccccn2)CC1 (stereo unspecified)	18	8	98*	7	5	-3
CN(C)CC(=O)Nc1ccc2c(c1)[C@@H]1C[C@H](CC(=O)NC3CCCCC3)O[C@@H](CO)[C@@H]1O2	-3[16.7 µM]	-8	1	6	-6	-4
C[C@@H]1CCCCO[C@@H](CN(C)CC2CCCCC2)[C@@H](C)CN([C@H](C)CO)C(=O)c2cc(NC(=O)Nc3ccccc3)ccc2O1	8[16.7 µM]	-2	13	3	-8	-3
CC(C)c1nnc(NC(=O)c2nc(S(=O)(=O)Cc3ccccc3F)ncc2Cl)s1	-108	0	x	61*	25	3
COCC(=O)N1C[C@H](C)[C@H](OC)CN(C)C(=O)c2ccc(NC(=O)Nc3cccc(F)c3)cc2OC[C@H]1C	x	x	5	-22	-6	-1
COc1ccc(-c2ccc([C@H]3[C@H](CO)N4C(=O)CNC[C@@H]34)cc2)cc1	x	x	2	-8	17	1
CCCNC(=O)N(C)C[C@H]1Oc2cc(-c3cncnc3)ccc2S(=O)(=O)N([C@@H](C)CO)C[C@@H]1C	x	-5	7	-6	13	0
Cc1cccc(C(C)C)c1NC(=O)COC(=O)c1cccc(S(=O)(=O)N2CCc3ccccc3C2)c1	-25	-4	x	x	121*	x
Cc1ccc(C)c(S(=O)(=O)N(C(=O)c2ccncc2)c2ccc(OC(=O)c3ccncc3)cc2)c1	22	6	44*	5	x	1
O=C(CCCc1nc(-c2ccccc2Cl)no1)NC1CCCC1	66*	21	-5	x	-7	3
CNC[C@@H]1Oc2ccc(NC(=O)CCCN(C)C)cc2CC(=O)N([C@@H](C)CO)C[C@H]1C	-5[16.7 µM]	24	6	6	16	-2
O=C(Cc1ccc(Cl)c(Cl)c1)OCC(=O)c1ccc[nH]1	-4	x	1	x	x	x
COc1ccc(S(=O)(=O)Nc2ccc3c(c2)C(=O)N([C@H](C)CO)C[C@@H](C)[C@H](CN(C)Cc2ccc(Cl)c(Cl)c2)OCCCC[C@H](C)O3)cc1	u	68*	31	29	-22	1
SMILES	HIV Env fusion	PAX8 inh HTS	PGC1a acetyl inh	EWS-Fli block	INS-1E GSIS act	CFTR F508del cor
CCNc1nc(NCC)nc(N(C)/N=C/c2ccco2)n1	-8	7	14	8	62*	1
CS(=O)(=O)Nc1ccc2c(c1)[C@H]1C[C@@H](CC(=O)NCc3ccccc3)O[C@H](CO)[C@H]1O2	7[16.7 µM]	3	7	2	1	-2
O=C(CCl)Nc1cccc(S(=O)(=O)NC2=NCCCCC2)c1	6	45	-10	62*	26	-5
C[C@@H](O)C#Cc1ccc([C@H]2[C@@H](CO)N3CCCCN(C(=O)c4ccc(F)cc4)C[C@H]23)cc1	x	-16	6	8	-1	3
COCC(=O)N1C[C@H](C)[C@@H](OC)CN(C)C(=O)c2cc(NC(=O)c3cc(C)on3)ccc2OC[C@@H]1C	-17[16.7 µM]	-11	-7	1	7	-2
O=c1c2ccccc2sn1-c1ccccc1F	20	14	x	13	86*	-3
C=CCN=C1NN=C(c2cc(C)n(CC=C)c2C)CS1	46	15	x	80*	14	0
C=CC[C@@]1(C(=O)NCC(O)CO)N=C(c2ccc(OCCCO)cc2)O[C@@H]1c1ccccc1 (stereo partly specified)	8[16.7 µM]	12	-9	-2	x	1
CCNC(=S)N/N=C/c1ccc(OCCOc2ccccc2C)cc1	-379	x	24	x	137*	x
Cc1noc(C)c1NC(=O)N(C)C[C@@H]1OCCCC[C@H](C)Oc2ccc(NC(=O)Cc3ccccc3)cc2C(=O)N([C@@H](C)CO)C[C@@H]1C	-21[16.7 µM]	x	-3	-3	-1	-1
CCc1cccc(CC)c1NC(=O)COC(=O)c1cccc(S(=O)(=O)N2CCc3ccccc3C2)c1	23	-5	x	17	x	x
